# Data as given in PubChem BioAssay (NCI).
# Compounds without any hit were thinned out: in the full panel of roughly 83,000, 20% have a hit.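 How to read the values: 0–100, growth inhibition (40 = 60% inhibited); 0, no net growth; -100 to 0, cell death (-40 = 40% of starting cells died; -100 = all dead).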 Values without a mark were called inactive. Calls of active or inactive are those of the source. Rule for the calls: active = growth percent below 10; inactive = the rest.
# Experiments:
# Experiment in all cases: NCI-60 one-dose screen, 48 h (100 = growth as untreated, 0 = no growth, -100 = all killed)
# DU-145 prostate = conditions: 10 µM unless noted
# MALME-3M melanoma = conditions: 10 µM unless noted
# MDA-MB-231 breast = conditions: 10 µM unless noted
# RXF 393 renal = conditions: 10 µM unless noted
# SF-268 CNS = conditions: 10 µM unless noted
# SF-295 CNS = conditions: 10 µM unless noted
# SF-539 CNS = conditions: 10 µM unless noted
# UACC-257 melanoma = conditions: 10 µM
# M14 melanoma = conditions: 10 µM unless noted
# HT29 colon = conditions: 10 µM unless noted
# SNB-75 CNS = conditions: 10 µM unless noted
# SNB-19 CNS = conditions: 10 µM unless noted
# U251 CNS = conditions: 10 µM unless noted
# PC-3 prostate = conditions: 10 µM unless noted
# SK-MEL-5 melanoma = conditions: 10 µM unless noted
# UACC-62 melanoma = conditions: 10 µM unless noted
# LOX IMVI melanoma = conditions: 10 µM unless noted
# SK-MEL-28 melanoma = conditions: 10 µM unless noted
# HCT-15 colon = conditions: 10 µM unless noted
SMILES,growth (DU-145 prostate),growth (MALME-3M melanoma),growth (MDA-MB-231 breast),growth (RXF 393 renal),growth (SF-268 CNS),growth (SF-295 CNS),growth (SF-539 CNS),growth (UACC-257 melanoma),growth (M14 melanoma),growth (HT29 colon),growth (SNB-75 CNS),growth (SNB-19 CNS),growth (U251 CNS),growth (PC-3 prostate),growth (SK-MEL-5 melanoma),growth (UACC-62 melanoma),growth (LOX IMVI melanoma),growth (SK-MEL-28 melanoma),growth (HCT-15 colon)
CCN1CCN(Cc2ccc(C(=O)Nc3nc4ccc(Oc5ccnc(C(=O)NC)c5)cc4s3)cc2C(F)(F)F)CC1,79.3%,-5.31% (active),52%,25%,78.1%,35.1%,-42.2% (active),-2.29% (active),-4.9% (active),3.42% (active),75.9%,66.6%,41.9%,46.1%,17.7%,24.6%,-11.8% (active),-66.5% (active),
Cc1ccccc1/C=C/c1nn2c(-c3ccoc3C)nnc2s1,103%,106%,104%,96.2%,101%,94%,103%,110%,99%,97.7%,111%,90.8%,97.6%,,98.4%,88%,101%,94.9%,97.9%
COc1ccc([C@@H]2[C@@H](O)C(=O)N2c2cc(OC)c(OC)c(OC)c2)cc1Cl,15.2%,64.3%,26%,26%,44%,9.68% (active),-12.4% (active),,13.4%,12.8%,53.4%,30%,1.75% (active),17.5%,0.0843% (active),,18.5%,64.2%,
COc1cc2c3c(n(CCCN4CCCCC4)c(=O)c2cc1OC)-c1cc2c(cc1C3=O)OCO2,-92.2% (active),-78.5% (active),-77.1% (active),-73.9% (active),-55.5% (active),-75.6% (active),-89.3% (active),,-89.5% (active),-96.9% (active),-85.3% (active),-72.3% (active),-92.5% (active),-87% (active),60.8%,59.2%,-74% (active),-79.4% (active),-84.2% (active)
COCCOc1ccc(-c2csc(NC(=O)CN3CCN(CCO)CC3)n2)cc1NS(=O)(=O)c1cccc2c(N(C)C)cccc12,92.5%,40.1%,79.3%,65.1%,90.5%,70.3%,61.9%,,-71.7% (active),-68.5% (active),88.6%,62.2%,49.1%,76.1%,86.5%,80.5%,11.8%,30.8%,
COc1cc2c3c(n(CCCNC4CCCC4)c(=O)c2cc1OC)-c1cc2c(cc1C3=O)OCO2,-78.5% (active),-75% (active),-76.6% (active),49.7%,-42.7% (active),-76.8% (active),-85.4% (active),,-88.9% (active),-55.1% (active),84.9%,46.2%,-87.9% (active),-84.7% (active),95%,74%,-82.3% (active),95.8%,-68.6% (active)
COc1ccc2c(C3=C(c4cn(C)c5ccccc45)C(=O)NC3=O)coc2c1,31.1%,97.1%,30.4%,-10.2% (active),67.6%,36.3%,1.16% (active),,36.9%,6.25% (active),17.6%,37.9%,15.8%,21.9%,42.4%,29.5%,34.8%,65.2%,20%
CCNCCCn1c2c(c3cc(OC)c(OC)cc3c1=O)C(=O)c1cc(OC)cnc1-2,19.6%,62.9%,16.3%,13.6%,39.5%,14.8%,-7.15% (active),,13.9%,-60.9% (active),17.1%,25.3%,-16.1% (active),46.5%,-18.2% (active),,-8.19% (active),64.7%,22%
COc1cc2c3c(n(CCCN4CCCC4)c(=O)c2cc1OC)-c1cc2c(cc1C3=O)OCO2,-71.1% (active),-76.5% (active),-76.1% (active),-75.9% (active),-49.1% (active),35.1%,-83.2% (active),,-86.3% (active),-76% (active),-74.6% (active),-48.9% (active),-96.2% (active),-64.5% (active),87.5%,73.9%,-80.1% (active),-74.1% (active),-61.7% (active)
COc1ccc(-c2oc3cc(O)cc(O)c3c(=O)c2OC)cc1O,15.7%,68.8%,32.7%,-29.9% (active),45.2%,-24.1% (active),-34.6% (active),78.8%,28.3%,57%,-24.3% (active),28.2%,15.6%,24.1%,,,36.8%,,
COc1ccc([C@H]2[C@H](O)C(=O)N2c2cc(OC)c(OC)c(OC)c2)cc1,17.8%,59.9%,25%,21.8%,47.5%,14.1%,-20.3% (active),,10.3%,-2.31% (active),49.6%,29%,8.04% (active),13.9%,0.112% (active),20.6%,15.1%,62.8%,9.24% (active)
COc1cnc2c(c1)C(=O)c1c-2n(CCCn2ccnc2)c(=O)c2cc(OC)c(OC)cc12,-2.47% (active),-51.4% (active),-0.696% (active),-10.5% (active),29.2%,-20.5% (active),-35.2% (active),,-86.5% (active),-56.1% (active),12.4%,14.9%,-84.8% (active),-54.9% (active),-28.4% (active),-11% (active),-51.5% (active),,-53.2% (active)
